Screening results deposited in PubChem BioAssay by several laboratories.
Hits are enriched below; roughly 3.4% of the tested compounds scored in any of these assays.
Mcl-1 Bim block = disrupts Bim peptide binding to human Mcl-1 | Q07820 | Bead-based flow cytometry, Bim peptide-Mcl-1 binding | inhibition, % at 10 µM | actives 0.1% (n = 190,000); in the data active means inhibition above about 40%;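 further: 0% = no compound tracer wells and 100% = peptide blocker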
Target sequence (Q07820 whole entry, looked up): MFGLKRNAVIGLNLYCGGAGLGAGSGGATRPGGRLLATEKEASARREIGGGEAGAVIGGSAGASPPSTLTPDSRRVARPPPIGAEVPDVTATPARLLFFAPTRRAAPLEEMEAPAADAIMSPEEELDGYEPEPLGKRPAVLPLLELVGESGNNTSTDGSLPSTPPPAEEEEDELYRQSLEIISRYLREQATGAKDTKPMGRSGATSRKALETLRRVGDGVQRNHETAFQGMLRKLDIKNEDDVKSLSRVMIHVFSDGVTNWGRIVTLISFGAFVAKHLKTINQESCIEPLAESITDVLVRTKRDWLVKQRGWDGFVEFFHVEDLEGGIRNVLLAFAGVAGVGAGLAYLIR
Mcl1 Noxa PPI = Mcl-1/Noxa interaction inhibition | inhibition, % at 21.7 µM | AID 1022 | TR-FRET Mcl-1/Noxa peptide binding, 2 h | Q07820 | actives 1.5% (n = 220,000);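 active means compounds that cut the protein-peptide binding signal by more than 50% relative to plate controls in a single-dose test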;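 further: His-tagged Mcl-1 with rhodamine Noxa BH3 peptide and terbium anti-His antibody; 0% = Mcl-1 plus Noxa peptide wells and 100% = peptide-only wells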
14-3-3 Bad inh = disrupts binding of bovine 14-3-3 zeta to phospho-Bad peptide. TR-FRET 14-3-3zeta/Dy647-pBad peptide displacement, 1 h. P63103. inhibition, % at 21.7 µM. actives 0.71% (n = 220,000);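 active means inhibition above about 70%, limit read from the data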;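 further: 0% = full 14-3-3 plus peptide FRET controls and 100% = background without 14-3-3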
Target sequence (P63103 whole entry, looked up): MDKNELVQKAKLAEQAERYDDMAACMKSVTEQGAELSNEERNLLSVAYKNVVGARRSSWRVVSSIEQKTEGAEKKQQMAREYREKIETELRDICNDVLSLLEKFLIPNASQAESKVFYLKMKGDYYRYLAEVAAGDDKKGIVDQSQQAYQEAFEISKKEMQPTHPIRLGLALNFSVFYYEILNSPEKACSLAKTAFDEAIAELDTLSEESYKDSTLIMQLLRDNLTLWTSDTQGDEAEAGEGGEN
Calpain2 inh = inhibitors of pig calpain II; purified calpain II, fluorogenic peptide substrate, 30 min; inhibition, % at 16 µM; actives 0.37% (n = 220,000); AID 1236;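 active means inhibition above about 50%, limit read from the data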
Mcl1-Bid inh = Mcl-1/Bid interaction inhibition. TR-FRET Mcl-1/Bid-Dy647 peptide binding, 1536-well. inhibition, % at 21.7 µM. actives 0.97% (n = 220,000). AID 1021;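 active means compounds that cut the binding signal by more than half at the single screening dose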;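 further: His-tagged Mcl-1 with europium anti-His antibody binding Bid BH3 peptide; 0% = Mcl-1 plus peptide wells and 100% = peptide-only wells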
p47phox inh = p47phox (human) inhibition. P14598. p47phox/p22phox peptide binding, fluorescence polarization, 2 h. inhibition, % at 24.7 µM. actives 0.53% (n = 220,000);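 active means inhibition above about 30%, limit read from the data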;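 further: 0% = p47phox with labelled peptide and 100% = labelled peptide alone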
* hit, by the source's call; x = not tested or not shown; [ ] = dose if it differs, or a comment.

SMILES	Mcl-1 Bim block	Mcl1 Noxa PPI	14-3-3 Bad inh	Calpain2 inh	Mcl1-Bid inh	p47phox inh
O=C(O)c1ccc(N/N=C/c2ccc(-c3ccc(Cl)cc3Cl)o2)cc1	x	108*	6	-5	48	-21
CC1(C)NC(=O)N(CC(=O)OCC(=O)Nc2cccc(S(N)(=O)=O)c2)C1=O	0	10	-8	-25	-12	-12
COc1ccccc1OCCC(=O)OCC(=O)c1c(N)n(C)c(=O)n(C)c1=O	0	14	-18	-10	-9	-4
CCOc1ccc(NC(=S)Nc2ccccc2C2(C)CC2)cc1	0	5	-2	40	-23	-5
NNC(=O)CCCCCCCCCCOCCCCO	x	-1	-3	8	-20	-9
CC(=O)c1ccc2c(c1)C1C=CCC1C(c1ccc(S(=O)(=O)N3CCOCC3)cc1)N2 (stereo unspecified)	3	31	-7	-57	-24	-2
CC(=O)Nc1ccc(C(=O)/C=C/c2ccco2)cc1	-5	61*	5	-27	-8	-17
CN=c1scc(-c2ccccc2F)n1/N=C/c1ccc(O)c(O)c1O	-1	58*	8	-4	-38	-4
C=C1C(=O)[C@@]23[C@H](O)C[C@@H]4C(C)(C)CC[C@H](O)[C@]4(C)[C@@H]2C[C@H](O)[C@@H]1[C@H]3O	-2	41	34	-17	80*	-6
Cc1csc(N(C(=O)c2ccccc2F)c2ccccc2)n1	3	27	-11	2	-12	-9
Cc1ccccc1-n1sc2cc(F)ccc2c1=O	-4	16	-29	4	-91	102*
CN1CCN(c2ccc([N+](=O)[O-])cc2NC(=O)c2ccccc2)CC1	0	13	77*	3	-32	-3
CC(=O)Nc1ccc(S(=O)(=O)NC2(C(F)(F)F)C(=O)Nc3c2c(=O)[nH]c(=O)n3Cc2cccnc2)cc1 (stereo unspecified)	-2	56*	1	-8	-79	8
COc1ccc(N=C2S/C(=C\c3ccc(OCC(=O)O)cc3)C(=O)N2CCc2c[nH]c3ccccc23)cc1	-10	70*	69	82*	49	-6
Cc1cc(C)n2c(SC/C(O)=C(\C#N)c3nc4ccccc4[nH]3)nnc2n1	-1	86*	-5	-20	-7	-19
COc1cc(Cl)c(C)cc1NC(=O)CSc1cc(Cl)ccc1Cl	-1	56*	-3	2	-4	-29
Cc1ccc(C(C)C)c(OCC(O)CN2CCN(CCO)CC2)c1 (stereo unspecified)	1	32	50	-19	53*	-14
O=C1[C@H]2[C@@H](C(=O)N1c1cccc3ccccc13)C1(C(=O)c3ccccc3C1=O)N1CCC[C@@H]21	-6	64*	9	-62	-26	-11
O=C(CSc1nccn1-c1ncc(C(F)(F)F)cc1Cl)c1ccc(Br)cc1	-3	-23	-2	-75	-30	-15
CCN(CC)c1ccc(NC(=O)Nc2ccc(C(C)=O)cc2)cc1	-5	97*	0	0	5	-12
O=C(COC(=O)/C=C/c1ccco1)Nc1ccc(F)cc1Cl	5	0	8	-23	-38	-5
O=C(NNC(=O)C1CCN(S(=O)(=O)c2ccc(Cl)cc2)CC1)c1ccccc1	-6	8	-3	5	-21	1
CN1C=C/C(=C\c2cc[n+](C)c3ccccc23)c2ccccc21	2	85*	26	26	1	-3
Cc1ccc(OCC(=O)NC(=S)Nc2cccc(NC(=O)c3ccc(Cl)cc3Cl)c2)cc1	-4	8	-2	-5	63*	-9
C[C@]12CCC(O)CC1CCC1C2CC[C@]2(C)C(c3cc(C(F)(F)F)n[nH]3)CCC12 (stereo partly specified)	x	6	1	-8	13	-6
SMILES	Mcl-1 Bim block	Mcl1 Noxa PPI	14-3-3 Bad inh	Calpain2 inh	Mcl1-Bid inh	p47phox inh
CCOc1cc(/C=C2\SC(=O)N(CC(=O)Nc3ccccc3F)C2=O)cc([N+](=O)[O-])c1O	0	32	-2	-67	-13	-6
Nc1ccc2c(c1)OC1(CCCCC1)O2	-3	5	100*	16	-59	45*
c1ccc(Nc2cccc3c(Nc4ccccc4)cccc23)cc1	x	51*	6	7	6	-2
COc1cc(/C=N/NC(=O)c2ccc([N+](=O)[O-])cc2Cl)cc(Br)c1O	9	82*	6	45	-42	-2
CCN1C(=O)/C(=C\C=C2/C=CC=CN2CC)SC1=S	-5	-22	-26	25	-33	-261
CC(=O)Nc1ccc2sc(C)nc2c1	x	6	3	8	18	-2
O=C(CCN1C(=O)S/C(=C\c2ccccc2)C1=O)Nc1ccc(S(=O)(=O)Nc2nccs2)cc1	-1	82*	-5	-74	-84	-100
Cc1ccc(NC(=O)CSc2n[nH]c(=O)n2C2CC2)cc1S(=O)(=O)N1CCOCC1	0	22	-21	3	-40	3
O=C(NNC1CC(=O)N(c2ccc(Br)cc2)C1=O)c1cccnc1 (stereo unspecified)	0	2	-21	-20	-5	0
CC(C)NC(=S)NNc1nc2ccccc2s1	0	30	-2	15	-76	0
Cc1cc(C)nc(SC2CCCCC2NS(=O)(=O)c2ccccc2)n1 (stereo unspecified)	-4	7	-22	-6	0	-19
COCc1cc(C)nc(OCC(=O)N/N=C/c2ccc(-c3cc([N+](=O)[O-])ccc3C)o2)c1C#N	-1	28	-3	-101	-11	3
COc1ccccc1NC(=O)c1cc2c(=O)n(C)c3ccccc3c2n1C	x	21	12	-139	5	3
O=C(c1cccc(F)c1)N1CCC(N2CCOCC2)CC1	1	30	74*	23	35	-7
N#C/C(=C1/CCCCCN1)c1nc2ccccc2s1	-1	3	-16	23	98*	-44
COc1ccc(CNC(=O)c2ccc(-c3ccccc3)cc2)cc1OC	-6	-3	1	-10	-17	-1
O=C(O)c1cccc(S(=O)(=O)N2CCSCC2)c1	-9	-3	77*	-31	16	-5
Cc1[nH]n(-c2ncc(-c3ccc(Cl)cc3)s2)c(=O)c1C(c1ccc(Cl)cc1)C(C#N)C#N (stereo unspecified)	1	92*	-23	-49	51*	-28
Cc1cccc(NC2=C(NC(=O)c3ccccc3)C(=O)c3ccccc3C2=O)c1	-4	94*	8	7	-1	11
NS(=O)(=O)c1ccc(NC(=O)C2C3C=CC(C3)C2C(=O)O)cc1 (stereo unspecified)	2	-9	-9	-11	-21	-11
Nc1c(C(=O)c2ccccc2)oc2ccccc12	1	9	-3	15	-30	-15
